# Measured values from PubChem BioAssay (NCI).
# The panel holds about 83,000 compounds, 20% with a hit somewhere; the sample as a whole holds those more often.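 How to read the values: 0–100, growth inhibition (40 = 60% inhibited); 0, no net growth; -100 to 0, cell death (-40 = 40% of starting cells died; -100 = all dead).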 Unmarked numbers belong to inactive results. The source made the active and inactive calls. The calls were made as follows: active = growth percent below 10; inactive = the rest.
# Tests used:
# Test in all cases: NCI-60 one-dose screen, 48 h (100 = growth as untreated, 0 = no growth, -100 = all killed)
# Details in all cases: 10 µM
# [1] = system: DU-145 prostate
# [2] = system: K-562 leukemia
# [3] = system: MDA-MB-231 breast
# [4] = system: RXF 393 renal
# [5] = system: SF-268 CNS
# [6] = system: SF-295 CNS
# [7] = system: SF-539 CNS
# [8] = system: UACC-257 melanoma
# [9] = system: M14 melanoma
SMILES,growth [1],growth [2],growth [3],growth [4],growth [5],growth [6],growth [7],growth [8],growth [9]
COc1cc([C@@H]2c3cc4c(cc3[C@H](SC(=N)N)[C@H]3COC(=O)[C@H]23)OCO4)cc(OC)c1OC,6.78% (active),13.8%,-5.46% (active),27.1%,30.3%,-20.4% (active),-22.5% (active),57.1%,16.9%
CC1(C)Cc2c(cn(Cc3ccccc3)c2-c2ccccc2)-c2oncc21,103%,74.7%,104%,98%,107%,99.5%,107%,101%,100%
CCN(CC)CC(O)Cc1ccc(OC)cc1 (stereo not drawn),115%,101%,105%,106%,114%,109%,97.4%,113%,116%
N#CC1C=Cc2c(ccc3ccccc23)N1C(=O)c1ccccc1 (stereo not drawn),-2.67% (active),17.2%,24.4%,5.17% (active),27.2%,-19.4% (active),-7% (active),70.3%,7.78% (active)
Oc1[nH]c2ccccc2c1/C=c1/cc2c(c(-c3ccc(C(F)(F)F)cc3)n1)=Nc1ccccc1-2,62.5%,22.8%,45.6%,56.1%,79.1%,37%,83.5%,82.4%,33.5%
Oc1ccc(/C=N\Nc2ccccn2)c(O)c1,11.1%,24.3%,37.8%,28.5%,16.4%,-4.28% (active),-0.82% (active),30.3%,-36.2% (active)
S=C(Cc1ccc(-c2ccccc2)cc1)N1CCOCC1,104%,95.3%,84.7%,103%,101%,93.6%,99%,107%,101%
COc1ccc(C(=O)n2nc(CC(=O)NCc3ccccc3)nc2N)cc1,115%,95.7%,96.2%,118%,108%,108%,112%,105%,101%
O=[N+]([O-])c1ccc(-c2nc(-c3ccccc3)c(-c3ccccc3)n2-c2ccccc2)cc1,49.4%,-25% (active),14.3%,73.9%,65.8%,16.6%,57.8%,57.4%,49.6%
Nc1c(C(=O)Nc2ccccc2F)sc2nc3c(cc12)C(=O)CCC3,8.4% (active),26.3%,48.9%,9.63% (active),54.9%,3.17% (active),10.5%,66.9%,19.2%
COc1ccc(Cn2cc3c(c2-c2cc(OC)c(OC)c(OC)c2)CCc2cnoc2-3)cc1N,1.73% (active),15%,19.5%,35%,15.4%,-16.9% (active),5.21% (active),65.9%,6.22% (active)
C=CCNCCCN1C(=O)c2ccc3c4c(ccc(c24)C1=O)C(=O)N(CCCNCC=C)C3=O,-94.8% (active),0.431% (active),1.35% (active),-94.1% (active),-22.1% (active),-76.9% (active),-88.7% (active),-84% (active),-84.8% (active)
